These results are taken from the supplement of paper PMC10338343.

± gives the standard deviation. In all, about 6,600 sequences were measured (“pre-steady-state target cleavage rate”: median about 0.07, highest 2% from about 0.72 on). What follows is part of a selection rich in the highest values, with near analogues and random picks from the rest.

For the experiment, the system named is MIWI (PIWIL1) piRISC loaded with Kctd7 piRNA (30 nt). The experiment is described as follows: pre-steady-state target cleavage rate (min^-1); MIWI and MILI are mouse PIWI proteins and EfPiwi is from a freshwater sponge; tags in brackets are library labels; higher = faster piRNA-guided slicing of the target. To be noted: guide: Kctd7 piRNA 5'p-UGUUAAUCUCUCAGAGAAGGUGACAGUGAU; auxiliary factor: 500 nM mouse GTSF1. The essentials: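 In Cleave-'n-Seq, a transcribed, DNA-blocked target RNA library (0.1 nM) was combined with 1 nM active affinity-purified piRISC bearing one synthetic guide, with or without 500 nM GTSF1 partner protein. Reactions ran in HEPES–potassium acetate buffer at 33 °C for 0–8 or 0–960 min. Uncleaved targets were sequenced and normalised to depth and to weakly complementary targets, three trials were pooled, and k3 was capped at 0.0001 min^-1. The pre-steady-state cleavage rate was obtained by fitting a burst-and-steady-state model.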
Turning to AUCACUGUCACCUUCUCCUGAGAGAUUAACA, the “pre-steady-state target cleavage rate” value worked out at 0.645 ± 0.17. For UAGUCUGUCACCUCUCUGAGAGAUUAACA the value was 0.447 ± 0.048; for UACACUGUCACCUUCUCUGAGAGAUGUAACA, 0.386 ± 0.051; for UACACUGUCACCUUUCUCUGAGAGAUUAACA, 0.575 ± 0.029.

As for UAGUGACUCACGUUCUCUGAGAGAUUUUGA, the “pre-steady-state target cleavage rate” value is less than 0.0001. With UAGUCUGUCACCUUGUCUGAGAGAUUUACA the figure was 0.25 ± 0.045; with AUCUGUGUCACCUUCUCUGAGAGAUUAACA, 0.417 ± 0.025; with UAGUCUCUCACCUUCUCUGUGAGAUUAACA, 0.2 ± 0.015. For UACACUGUCACCUUCUCCUGAGAGAUUAACA the value was 0.115 ± 0.043. With UACACUGUCACCUUGUCUGAGAGAUUUUGA, the “pre-steady-state target cleavage rate” value turned out to be 1.02 ± 0.24.

On to AACACUGUCUCCUUCUCUGAGAGAUUAACA, for which the “pre-steady-state target cleavage rate” value was found to be 0.738 ± 0.039. For UACACUGUCAGCUUCUCUGAGAGAUUAACA the value was 0.655 ± 0.027; for AUCACUGUCAGCUUCUCUGAGAGAUUAACA, 0.802 ± 0.044. As to UUCACUGUCUCCUUCUCUGAGAGAUUAUCA, the “pre-steady-state target cleavage rate” value came out at 0.231 ± 0.035. For UAGACUGUCACCUUCUCUGAGAAGAUUAACA, the “pre-steady-state target cleavage rate” value came to 0.0399 ± 0.0084.

On to UUCACUGUGACGUUCUCUGAGAGAUUAACA, for which the “pre-steady-state target cleavage rate” value came out at 0.59 ± 0.026. For “UAGACUGUCACCUUCUCUCUCUCUAAUUGA [g13:g27:cont:t1A]” the value was less than 0.0001; for UAGACUGUCACCUUGUCUGAGAGAUUUACA, 0.659 ± 0.12; for UACACUGUCACCUUCUCUGAGACAUUUUGA, 0.00497 ± 0.0047. For UAGUGUGUCACCAUCUCUGAGAGAUUAACA the value was 0.609 ± 0.037; for AUCAGUGUCAGCUUCUCUGAGAGAUUAACA, 0.734 ± 0.034. On to UAGUGACUCACCUUCUCAGAGAGAUAAACA, for which the “pre-steady-state target cleavage rate” value was 0.027 ± 0.0057. On to “UACACUGUCACCUUCUCUGAGAGAUUAACU [g2:g28:cont:t1U]”, for which the “pre-steady-state target cleavage rate” value is 0.494 ± 0.059. For UUCACUCGUCACCUUCUCUGAGAGAUUAACA the value was 0.78 ± 0.042; for UUCUACUGUCACCUUCUCUGAGAGAUUAACA, 0.677 ± 0.038. With UAGUGUCUCACCUUCUCUGAGAGAUUAUCA, the “pre-steady-state target cleavage rate” value was determined as 0.239 ± 0.033.

Turning to UACAGCUGUCACCUUCUCUGAGAGAUUAACA, the “pre-steady-state target cleavage rate” value amounted to 0.749 ± 0.036. With AUCACUGUCGACCUUCUCUGAGAGAUUAACA the figure was 0.172 ± 0.017; with AUGACUGUCACCUUCUCUGUGAGAUUAACA, 0.278 ± 0.013. For UACACUGUCACCUUGUCUGAGAGAUUAACA the value was 0.355 ± 0.042; for UAGUGUGUCGACCUUCUCUGAGAGAUUAACA, 0.155 ± 0.017; for UAGUCAGUCACCUUCUCUGAGAGAUUAACA, 0.722 ± 0.034. With AUCACUGGCACCUUCUCUGAGAGAUUAACA the figure was 0.724 ± 0.17; with AUCUCUGUCACCUUCUCAGAGAGAUUAACA, 0.245 ± 0.024; with AUCACCUGUCACCUUCUCUGAGAGAUUAACA, 0.742 ± 0.05. As for UAGUGACAGUGCUUCUCUGAGAGUUUAACA, the “pre-steady-state target cleavage rate” value amounted to 0.00896 ± 0.0024. For the sequence UAGUCUGGUCACCUUCUCUGAGAGAUUAACA, the “pre-steady-state target cleavage rate” value is 0.749 ± 0.046. With UAGUGUGUCAGCUUCUCUGAGAGAUUAACA, the “pre-steady-state target cleavage rate” value was found to be 0.561 ± 0.032. For UAGUCUGUCACCUUCUCUGAGUGAUUUACA the value was 0.0221 ± 0.0058. For AUAACUGUCACCUUCUCUGAGAGAUUAACA the value was 0.675 ± 0.03. Regarding UAGACUGUUCACCUUCUCUGAGAGAUUAACA, the “pre-steady-state target cleavage rate” value turned out to be 0.771 ± 0.043.

UUCUCUGUGACCUUCUCUGAGAGAUUAACA: the “pre-steady-state target cleavage rate” value stood at 0.491 ± 0.023. For UUCACAGUCACCUUCUGUGAGAGAUUAACA the value was 0.363 ± 0.035.

As for UAGACUGCACCUUCUCUGAGAGAUUAACA, the “pre-steady-state target cleavage rate” value is 0.698 ± 0.046. As to UAGUGUCACACCUUCUCUGAGAGAUAUUGA, the “pre-steady-state target cleavage rate” value was 0.00616 ± 0.0033. For UAGGCUGUCACCUUCUCUGAGAGAUUAACA the value was 0.803 ± 0.045; for AGUCACUGUCACCUUCUCUGAGAGAUUAACA, 0.833 ± 0.057. For UAGUGACACAGCUUCUCUGAGAGUUUAACA the value was 0.0412 ± 0.0084.

In the case of AUCACUGAGACCUUCUCUGAGAGAUAUUGA, the “pre-steady-state target cleavage rate” value was found to be 0.0157 ± 0.0047.

Regarding UAGACUGUUACCUUCUCUGAGAGAUUAACA, the “pre-steady-state target cleavage rate” value amounted to 0.745 ± 0.039. With GUCACUGUCACCUUCUCUGAGAGAUUAACA the figure was 0.763 ± 0.04. For UUCACUGUACCUUCUCUGAGAGAUUAACA the value was 0.712 ± 0.036. With UACAGUGUCAGCUUCUCUGAGAGAUUAACA the figure was 0.622 ± 0.028; with UUCACUGUCACCUCUCUGAGAGAUUAACA, 0.501 ± 0.037; with UUCUCUGUCACCAUCUCUGAGAGAUUAACA, 0.514 ± 0.023. For UUCGACUGUCACCUUCUCUGAGAGAUUAACA, the “pre-steady-state target cleavage rate” value is 0.859 ± 0.06.

As to UAGUGAGUCACGUUCUCAGAGAGAUUAACA, the “pre-steady-state target cleavage rate” value worked out at 0.171 ± 0.017. With AUCACUGUCACCUUCUCUGAGAGUAUUUGA the figure was 0.109 ± 0.034; with UAGUGACAGUGGUUUCUGAGAGAUUAACA, less than 0.0001; with UACACUGUCACCUUCUGAGAGAGAUUUUGA, 0.0616 ± 0.019.

Turning to UAGUGAGUCACCUACUCUGAGAGAUUAAGA, the “pre-steady-state target cleavage rate” value was 0.13 ± 0.021. For UAGUCUGUCACCAUUCUCUGAGAGAUUAACA the value was 0.601 ± 0.03; for UUCACUGUCACGUUCUCUGAGAGAUUAACA, 0.681 ± 0.035; for UAGACUGUCACCUUCUCUGAGAGAUUAACCA, 0.648 ± 0.054. With UAGACUGUCACCUUCUCUGAGGAUUAACA the figure was 0.00433 ± 0.0033; with UACAGUGUCACCUUCUCUGAGUGAUUAACA, 0.0377 ± 0.0077. With UACACUGUCACCUUCUCUGAGAGAUUACCA the figure was 0.152 ± 0.024. Take UAGACUGUCACCCUUCUCUGAGAGAUUAACA: the “pre-steady-state target cleavage rate” value turned out to be 0.517 ± 0.042.

As to UAGUGAGUCACCUUCACUGAGAGAUUUACA, the “pre-steady-state target cleavage rate” value turned out to be 0.203 ± 0.036.

Regarding UAGUCUCUCACCUUCUGUGAGAGAUUAACA, the “pre-steady-state target cleavage rate” value was found to be 0.00482 ± 0.0046. With UAGACUGUCACCUUGCUCUGAGAGAUUAACA the figure was 0.358 ± 0.049; with UAGUGACACACCUUCUGUGAGAGAUUAUGA, 0.015 ± 0.007.

Turning to AUCACUGUCACCUUCUCUGAGAGAUUUUGA, the “pre-steady-state target cleavage rate” value stood at 0.0948 ± 0.023. With UAGUGAGUCAGCUUCUCUGAGAGAAUAACA, the “pre-steady-state target cleavage rate” value was 0.199 ± 0.032. With AUCACUGUCACCAUCUCUGUGAGAUUAACA the figure was 0.259 ± 0.021. With “UAGACUGUCACCUUCUCUGAGAGAUUAACC [g2:g27:cont:t1C]” the figure was 0.322 ± 0.03; with UUCACAGUCACGUUCUCUGAGAGAUUAACA, 0.685 ± 0.027.

UAGUGACUCACCUUCUCUGACUGAUUAACA: the “pre-steady-state target cleavage rate” value worked out at 0.00516 ± 0.0026.

As for UAGACUGUCACCUUCUCUGAGGGAUUAACA, the “pre-steady-state target cleavage rate” value is 0.741 ± 0.051. With UAGACAGUCACCUUCUCUGAGAGAUUAUCA the figure was 0.252 ± 0.029; with UAGUCUGUCACCUUCUCACAGAGAUUAACA, 0.0188 ± 0.0059; with UUGCACUGUCACCUUCUCUGAGAGAUUAACA, 0.781 ± 0.045. With UAGUCUGUCACCAUCUCUGAGAGAUUAUGA, the “pre-steady-state target cleavage rate” value was 0.021 ± 0.0082. For UAGUCUGUCACCUCCUCUGAGAGAUUAACA the value was 0.726 ± 0.038. With “UACACUGUCACCUUCUCUGAGAGAUUAACC [g2:g28:cont:t1C]”, the “pre-steady-state target cleavage rate” value was 0.391 ± 0.034. Consider UUCACUGUCUCCUUCUCUGAGAGAUUAUGA, for which the “pre-steady-state target cleavage rate” value was found to be 0.122 ± 0.034. With UACACUGUUACCUUCUCUGAGAGAUUAACA the figure was 0.441 ± 0.024; with UUCACUGUGACCUUCUCUGAGAGAUAAACA, 0.214 ± 0.023. Turning to UACACUGUCACCUUCUGUGUGAGAUUAACA, the “pre-steady-state target cleavage rate” value stood at 0.0849 ± 0.012. For UAGUGACAGUGGAUCUCUGAGAAAUUAACA the value was less than 0.0001.
